High-throughput results (PubChem)
Sampled rows, rich in hits. Any-hit rate of the full collection: about 2.7%.
NTMT1 inh: inhibitors of human N-terminal methyltransferase NTMT1; Q9BV86; NTMT1 MTase-Glo SAH luminescence, purified enzyme; Potency, µM (doses to about 114 µM), for the others: at the top dose activity change, negative = inhibition, hits mostly inhibitors; actives 2.5% (n = 59,000);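 note: potency is the fitted concentration of half-maximal effect; plate controls were DMSO vehicle for no effect and no enzyme for full effect; nearly all actives have a fitted effect of over 65% in size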
HTT promoter inh: inhibits huntingtin promoter activity; HEK293 HTT promoter firefly luciferase reporter, 24 h; Potency, µM (series often up to 57.5 µM), inactives show at the highest dose activity change, negative = inhibition, actives largely listed as inhibitors; actives 0.93% (n = 48,000); AID 1508623; note: potency is the fitted concentration of half-maximal effect; nearly all actives have a fitted effect of over 50% in size
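Firefly luciferase signal from promoter-reporter HEK293 cells was scaled between vehicle (0%) and zero RLU (-100%). Compounds were tested at final concentrations of up to 57.5 uM over 24 h at 37 degrees C. PTC124 at 50 uM final served as control inhibitor.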
HTT-AS act: HTT-AS promoter activation; HEK293 HTT-AS promoter firefly luciferase reporter, 24 h; response scale: percent change from vehicle, -100% = no light; Potency, µM (titrated, usually from 57.5 µM), inactives show at the highest dose activity change, positive = activation, usual class: activators; actives 0.24% (n = 48,000); AID 1508624; note: potency is the fitted concentration of half-maximal effect; nearly all actives have a fitted effect of over 55% in size
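HEK293 luciferase promoter-reporter cells (2,500/well) plated 24 h, then compounds added at up to 57.5 uM final for 24 h at 37 °C. Firefly luminescence by Dual-Glo, normalized to vehicle (0%) and zero RLU (-100%).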
GALC G270D act: galactocerebrosidase G270D activity enhancement, cell-based; P54803; 145M-Twi-hGALC-G270D cells (Twitcher mouse brain line with human GALC G270D), HMU-beta-Gal fluorescence, 48 h; Potency, µM (doses to about 57.5 µM), actives largely listed as activators; actives 0.1% (n = 45,000); note: potency is the fitted concentration of half-maximal effect; 0% is about no effect; nearly all actives have a fitted effect of over 65% in size
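Live 145M-Twi cells (Twitcher mouse brain-derived, GALC-null) stably expressing human GALC-G270D, with a wild-type GALC line, were compound-treated. Residual GALC activity was then read as fluorescence from 0.1 mM final HMU-β-gal at pH 5.2; higher signal means activation.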
Sfp qHTS opt: inhibitors of Bacillus subtilis Sfp PPTase, optimization followup; shares compounds with NTMT1 inh; purified Sfp PPTase enzyme activity, qHTS; Potency, µM (series often up to 114 µM), inactives show top-dose activity change, negative = inhibition, usual class: inhibitors; actives 78% (n = 230)
Bsub HM489 growth: reduces growth of B. subtilis HM489 strain | shares compounds with NTMT1 inh | B. subtilis HM489 (acpS-) growth, BacTiter-Glo, 5 h | Potency, µM (titrated, usually from 114 µM), for the others: at the top dose activity change, negative = inhibition, hits mostly inhibitors | actives 50% (n = 220) | AID 540353
Sfp gel opt: Sfp PPTase inhibition, gel-based detection | Potency, µM (doses to about 250 µM), without a hit: top-dose activity change, negative = inhibition, hits mostly inhibitors | shares compounds with NTMT1 inh | AID 540355 | actives 54% (n = 220) | purified Sfp PPTase, gel-based product detection
Sfp SAR2: Sfp phosphopantetheinyl transferase inhibition, SAR round 2; shares compounds with NTMT1 inh; purified Sfp enzyme, PPTase activity, qHTS; Potency, µM (titrated, usually from 57.1 µM), for inactives: at the highest dose activity change, negative = inhibition, actives largely listed as inhibitors; actives 87% (n = 230)
hGST ctr: inhibits hGST A1-1 in Sfp inhibitor counter-screen; shares compounds with NTMT1 inh; hGST A1-1 enzyme activity counter-screen, qHTS; Potency, µM (series often up to 114 µM), for inactives: at the highest dose activity change, negative = inhibition, hits mostly inhibitors; 55 tested, under 10 active; AID 602391
HSD17B4 counter: HSD17B4 (human) inhibition, HPGD counter-screen; actives 10% (n = 230); Potency, µM (titrated, usually from 57.1 µM), for inactives: at the top dose activity change, negative = inhibition, most hits filed as inhibitors; shares compounds with NTMT1 inh; purified HSD17B4, estradiol/NAD+, NADH fluorescence
ALDH1A1 inh: counter-screen for HPGD inhibitors: human ALDH1A1 inhibition; AID 743195; actives 93% (n = 230); shares compounds with NTMT1 inh; recombinant ALDH1A1, NADH fluorescence, propionaldehyde/NAD+; Potency, µM (doses to about 57.1 µM), for the others: at the highest dose activity change, negative = inhibition, hits mostly inhibitors
The depositor's hits bear a star; i = inactive; ? = inconclusive; . = not tested or not shown; ! = not active in a repeat; [ ] = another dose, or the depositor's remark. Calls come from the whole dose curve; as a rule, active = well fitted curve in the direction sought with a large enough effect; inconclusive = small, poorly fitted or top-dose-only effect, or another doubt; inactive = no such curve, though single readings can be large; an effect the other way counts as inactive or inconclusive.

SMILES	NTMT1 inh	HTT promoter inh	HTT-AS act	GALC G270D act	Sfp qHTS opt	Bsub HM489 growth	Sfp gel opt	Sfp SAR2	HSD17B4 counter	ALDH1A1 inh	others
Cc1ccc(OCCn2c(CCNC(=O)c3ccccc3F)nc3ccccc32)cc1	14%	.	.	.	.	.	.	.	.	.
COc1cc(C(=O)NC(c2ccccc2Cl)c2cc(Cl)c3cccnc3c2O)cc(OC)c1OC (stereo unspecified)	31%	?	-59%	i	.	.	.	.	.	.
CC1(C)CC[C@]2(C(=O)O[C@@H]3O[C@H](CO)[C@@H](O)[C@H](O)[C@H]3O)CC[C@]3(C)C(=CCC4[C@@]5(C)CC[C@H](O[C@@H]6O[C@H](C(=O)O)[C@H](O)[C@H](O)[C@H]6O)C(C)(C)C5CC[C@]43C)[C@@H]2C1 (stereo partly specified)	8%[12.6 µM]	.	.	.	.	.	.	.	.	.
CC1=C(C(=O)NCc2ccccc2)C(c2ccccc2Br)N=C(Nc2nc3ccccc3o2)N1 (stereo unspecified)	-6%[57.5 µM]	.	.	.	.	.	.	.	.	.
Cc1cc(C)nc(NC(=S)N2CCN(c3ccc(NS(C)(=O)=O)nn3)CC2)c1	-26%[57.5 µM]	.	.	.	?	0%	?	4.6µM*	-21%	24µM*
CC(C)(C)Sc1c(CC(C)(C)C(=O)O)n(Cc2ccc(Cl)cc2)c2ccc(OCc3ccc4ccccc4n3)cc12	9%	.	.	.	.	.	.	.	.	.
CCOC(=O)C1CCN(C(=O)C(C)(C)NC(=O)Nc2ccc(Oc3ccccc3)cc2)CC1	3%	.	.	.	.	.	.	.	.	.
CC(=O)NCCCCn1c2c(c3ccccc31)C(=O)NCC2	3%[57.5 µM]	.	.	.	.	.	.	.	.	.
CN(C)CCNC(=O)COc1c2cccc1Cc1cccc(c1OCC(=O)NCCN(C)C)Cc1cccc(c1OCC(=O)NCCN(C)C)Cc1cccc(c1OCC(=O)NCCN(C)C)C2	-14%[29.8 µM]	.	.	.	.	.	.	.	.	.
Cc1cc(C)nc(NC(=S)N2CCN(C3=Nc4ccccc4Oc4ccccc43)CC2)c1	50µM*	.	.	.	3.3µM*	?	?	5.1µM*	-17%	24µM*
Cc1ccc(-c2cc(C(=O)Nc3ccc(Cl)cc3)c3ccccc3n2)cc1C	10%	.	.	.	.	.	.	.	.	.
COc1ccc(N2CCN(C(=S)Nc3cc(C)ccn3)CC2)cc1	50µM*	.	.	.	12µM*	33µM*	-33%	10µM*	-6%	6.8µM*
Cc1cc(C)nc(NC(=S)N2CCN(c3ncccc3Cl)CC2)c1	?	.	.	.	3.7µM*	-17%	?	2µM*	-17%	19µM*
COc1cccc(NC(=S)N2CCN(c3cccc(C(F)(F)F)c3)CC2)n1	.	.	.	.	13µM*	42µM*	20µM*	11µM*	19µM*	15µM*
Cc1ccc(C2CC(=O)Nc3cc4c(cc32)OCCO4)cc1 (stereo unspecified)	-10%	?	-26%	i	.	.	.	.	.	.
CCN(CC)CCNC(=O)c1ccc2c(c1)NC(=O)C(CS(=O)(=O)Cc1ccc(F)cc1Cl)N2 (stereo unspecified)	-10%	-1%	-7%	i	.	.	.	.	.	.
